This is part of a sample that, as a whole, favours compounds with a hit. Of some 79,000 tested, about 15% had one in any assay. Cut-off read from the data, not from the text of the source: active = growth inhibition above about 70%; inactive = the rest.
Tests used:
[1] = NCI Yeast Anticancer Drug Screen. Data for the rad50 strain (AID 155);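 note: 0% = growth of vehicle-only cultures of the same strain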; conditions: S. cerevisiae rad50 strain growth inhibition; at 50.0 µM; stronger effect = higher value
Summary of the method: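 Compounds were tested on a yeast strain with an engineered DNA damage repair alteration; the reported value is growth inhibition normalised to vehicle treatment.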

[2] = NCI Yeast Anticancer Drug Screen. Data for the mec2-1 strain (AID 157); conditions: S. cerevisiae mec2-1 strain, at 50.0 µM, stronger effect = higher value
Summary of the method: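 Yeast mec2-1 mutant treated with compound. Readout: growth inhibition vs vehicle controls.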

[3] = NCI Yeast Anticancer Drug Screen. Data for the sgs1 mgt1 strain (AID 161);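 note: 0% = growth of cultures given vehicle only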; conditions: S. cerevisiae sgs1 mgt1 strain, at 50.0 µM, stronger effect = higher value
Summary of the method: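 Inhibition of yeast growth, normalised to vehicle-treated controls, is reported for a strain bearing genetic alterations in DNA damage repair.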

[4] = NCI Yeast Anticancer Drug Screen. Data for the cln2 rad14 strain (AID 165);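 note: 0% = growth equal to vehicle treated cultures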; conditions: S. cerevisiae cln2 rad14 strain, at 50.0 µM, stronger effect = higher value
Summary of the method: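 cln2 rad14 yeast strain; compound exposure; growth inhibition read vs vehicle controls.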

[5] = NCI Yeast Anticancer Drug Screen. Data for the bub3 strain (AID 167); conditions: S. cerevisiae bub3 mutant strain, at 50.0 µM, stronger effect = higher value
Summary of the method: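 Growth of a checkpoint-deficient yeast mutant is measured after compound exposure. Values represent inhibition relative to vehicle.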

[6] = NCI Yeast Anticancer Drug Screen. Data for the mlh1 rad18 strain (AID 175); conditions: S. cerevisiae mlh1 rad18 strain growth inhibition; at 50.0 µM; stronger effect = higher value
Summary of the method: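 Yeast w/ defined DNA-repair lesions; compound exposure; growth vs vehicle controls → % inhibition.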

Measured: growth inhibition

C=CC1CC(NC(=O)OC)C(=O)O1 (stereo not given)
inactive: [1] 1.05% | [2] 5.2% | [3] 8.45% | [4] -38.1% | [5] 14.3% | [6] -3.25%

C=CCN=C(N)SCCN(CCSC(N)=NCC=C)C(N)=O
inactive: [1] 36.1% | [2] 10.7% | [3] 36.2% | [4] 34.2% | [5] 4.05% | [6] 13.1%

NCC=C1C2CC3CC(C2)CC1C3
inactive: [1] 1.9% | [2] -7.25% | [3] 1.4% | [4] -26.4% | [5] -13.7% | [6] 12.6%

c1ccc2c(c1)CCC/C2=N\OCC1CO1 (stereo not given)
inactive: [1] -7.5% | [2] -28.4% | [3] -35.2% | [4] -3.1% | [5] -33.1% | [6] 7.05%

FC(F)(F)c1ccc(C2SCc3nc4ccccc4n32)cc1 (stereo not given)
inactive: [1] -43% | [2] -5.4% | [3] -1.95% | [4] -0.5% | [5] -14.2% | [6] 11.3%

CCOP(=O)(OCC)c1cc(NC(=O)c2cc(NC(=O)c3cc(NC(=O)Nc4cc(C(=O)Nc5cc(C(=O)Nc6cc(P(=O)(OCC)OCC)c7cccc(P(=O)(OCC)OCC)c7c6)n(C)c5)n(C)c4)cn3C)cn2C)cc2c(P(=O)(OCC)OCC)cccc12
inactive: [1] -5.45% | [2] -1.55% | [3] -16.1% | [4] 19.9% | [5] 2.5% | [6] 10.7%

Cc1sc2ncnc(Cl)c2c1C
inactive: [1] 1.95% | [2] 13.2% | [3] -1.4% | [4] -23% | [5] 4.45% | [6] 4.05%

Cc1cc(N2CCCCC2)nc2ccc(Cc3ccc4nc(N5CCCCC5)cc(C)c4c3)cc12
inactive: [1] 48.7% | [2] -7.05% | [3] -27.9% | [4] -16.4% | [5] -47.4% | [6] 27.5%

C[C@]12C=CC(=O)C=C1[C@@H](F)C[C@H]1[C@@H]3CC[C@](O)(C(=O)CO)[C@@]3(C)C[C@H](O)[C@@]12F
inactive: [1] -11.9% | [2] -26.4% | [3] 4.8% | [4] 66.8% | [5] 2.85% | [6] -9.9%

NC(=S)N/N=C\C(CC(O)C(O)CO)=N\NC(N)=S (stereo not given)
inactive: [1] 4.95% | [2] 6.55% | [3] 4.45% | [4] 8.7% | [5] 12.4% | [6] 10.2%

N#CCCn1[nH]c(=O)c(Cl)c(Cl)c1=O
inactive: [1] 6.95% | [2] 4.6% | [3] -3.9% | [4] -6.8% | [5] 4.15% | [6] -3.3%

C=CCc1ccc(OC(=O)Nc2ccccc2)c(OC)c1
inactive: [1] 55.9% | [2] 25.2% | [3] 31.4% | [4] 13.9% | [5] 33.5% | [6] 23.4%

COC(=O)C(CC(=O)Nc1ccc(C)cc1)C(=O)C(=O)Nc1c(C(C)C)cccc1C(C)C (stereo not given)
inactive: [1] -43.4% | [2] -17.8% | [3] -7.5% | [4] 6.1% | [5] -9.9% | [6] -25.2%

CC1NC(=O)c2c(-c3ccccc3)nn(-c3ccccc3)c2NC1=O (stereo not given)
inactive: [1] 1.35% | [2] -2.4% | [3] 11.8% | [4] -3.85% | [5] 3.15% | [6] -33.2%

CC12CCCC=C1C(C)(C)C(O)CC2 (stereo not given)
inactive: [1] 3.45% | [2] 1.7% | [3] 2.95% | [4] 7.3% | [5] -26.8% | [6] 0.8%

CC(=O)N(C)CCc1c[nH]c2ccccc12
inactive: [1] -18.4% | [2] -37.5% | [3] -33.9% | [4] 13.2% | [5] 9.85% | [6] -4.8%

Cn1c(-c2ccccc2)c2c(=O)oc3ccccc3c2c1-c1ccccc1
inactive: [1] -14.6% | [2] 8.8% | [3] 9.55% | [4] 1.8% | [5] 8.25% | [6] 19.1%

COc1ccc2c(c1)OC1(OCCO1)[C@@H]1C2CC[C@@]2(C)C1CCC21OCCO1 (stereo not given in full)
inactive: [1] 48.2% | [2] 17.9% | [3] 38.9% | [4] 28.8% | [5] 15.8% | [6] 58.5%

C=C1CC[N+]2(CCCC)CCCC12 (stereo not given)
inactive: [1] 4.85% | [2] 29.2% | [3] 16.2% | [4] -4.1% | [5] 41.6% | [6] 1%

CC(=O)OCCc1ccccc1C#N
inactive: [1] 7.35% | [2] 9.05% | [3] 9.3% | [4] -11.1% | [5] -4.25% | [6] 11.9%

O=C(N/N=C\c1ccc(Cl)cc1Cl)C1CC1
inactive: [1] -19.8% | [2] -3.8% | [3] -7.6% | [4] -19.2% | [5] -19.3% | [6] -24.9%

S=C1c2cc(Cl)ccc2NC(=NC2CCCC2)C2CSCN12 (stereo not given)
inactive: [1] 7.65% | [2] 14.7% | [3] 51.5% | [4] -3.25% | [5] 33.3% | [6] 28.5%

O=C1Oc2ccccc2CC1C(=O)c1ccc(Cl)cc1 (stereo not given)
inactive: [1] -7.75% | [2] -0.25% | [3] 8.95% | [4] -61.1% | [5] -21.4% | [6] 7.75%

CC(=O)N1c2cc(N=NN(C)C)ccc2NC(=O)CC1C (stereo not given)
inactive: [1] 20% | [2] -3.05% | [3] 9.5% | [4] 0.65% | [5] 4.2% | [6] 34.3%

O=C(COc1ccccc1Cl)N1N=C(c2ccc(Cl)cc2)CC1(O)c1ccccc1 (stereo not given)
inactive: [1] -17.9% | [2] -7.2% | [3] -43.2% | [4] -0.85% | [5] -25.8% | [6] -16.9%

N=C1N=Nc2nc(C(C(=O)c3cccs3)c3nc4n(c3O)C(=N)N=N4)c(O)n21 (stereo not given)
inactive: [1] -5.1% | [2] 17.1% | [3] -1.25% | [4] -15.3% | [5] 1.7% | [6] -12.3%

O=C1C(c2ccccc2Cl)[C@H]2CC=C[C@H]2N1O (stereo not given in full)
inactive: [1] -26.1% | [2] -39.2% | [3] -8.4% | [4] 6.65% | [5] -21.6% | [6] -5.35%

COC(=O)C1C2C=CC(C1C(=O)O)C1C(Br)=C(Br)C21 (stereo not given)
inactive: [1] 20.4% | [2] 10.9% | [3] -8.05% | [4] -10.1% | [5] 1.9% | [6] -8.45%

O=C1C2ON3c4ccccc4C(=O)C3(c3ccccc3)C2C(=O)N1c1ccccc1 (stereo not given)
inactive: [1] -40.9% | [2] -31.3% | [3] -63% | [4] -14.3% | [5] -37% | [6] -49%

Cn1c(-c2ccc(Br)cc2)cc2[nH]c(=S)nc(N)c2c1=O
inactive: [1] -16.8% | [2] -23.9% | [3] -14% | [4] -12.3% | [5] -7.75% | [6] 2.5%

CCOC(=O)CSc1[nH]c(NC(=S)Nc2ccccc2)c(C(N)=O)c1C(N)=O
inactive: [1] -14.2% | [2] -8.2% | [3] 23.7% | [4] -1.2% | [5] 7.5% | [6] -4.45%

CC1(C)OC(=O)C(C)(C)OC1=O
inactive: [1] -11.7% | [2] -5% | [3] 7.05% | [4] 12.3% | [5] 8.4% | [6] -3.15%

CCc1n[nH]c(=O)n1NC(=O)/C=C\C(=O)O
inactive: [1] -12.2% | [2] -16.1% | [3] -23.9% | [4] -17.7% | [5] -10.7% | [6] -25.5%

CCC(c1ccc(O)cc1)c1cc2c(cc1OCC(=O)OC)OCO2 (stereo not given)
inactive: [1] -5.1% | [2] -9.3% | [3] -4.65% | [4] -6.75% | [5] 0.65% | [6] 10.2%

NCCOc1ccccn1
inactive: [1] -1.7% | [2] -10.8% | [3] -0.6% | [4] -10.7% | [5] 1% | [6] -1.9%

O=C(O)c1c(CC(Cc2ccc3c(c2)CCCC3)C(=O)O)ccc2c1CCCC2 (stereo not given)
inactive: [1] 46.3% | [2] 23.6% | [3] 9.8% | [4] 11.8% | [5] 40.9% | [6] 56.7%

C=C1c2ccccc2C=NN1c1ccccc1
inactive: [1] 19.4% | [2] 4.35% | [3] 13.2% | [4] 4.25% | [5] -8.75% | [6] 1%

CCOC(=O)c1nc2ccc(C(F)(F)F)cc2nc1NCc1ccc(OC)cc1
inactive: [1] 4.6% | [2] 9.8% | [3] -1.15% | [4] 17.2% | [5] 5.15% | [6] -15.7%

Cc1nc2ccc(S(=O)(=O)Nc3ccccn3)cc2c(=O)n1NS(=O)(=O)c1ccccn1
inactive: [1] 42.6% | [2] 12.1% | [3] 12% | [4] 22.8% | [5] -14.2% | [6] 26.4%

CC/C=N/Nc1ccc([N+](=O)[O-])cc1[N+](=O)[O-]
inactive: [1] 15.6% | [2] -9.1% | [3] 4.6% | [4] 3.3% | [5] 1.6% | [6] 22.6%

— PubChem BioAssay (NCI)
